Out of some 420,000 compounds screened, about 50,000 (12%) were called active. A call without a number means that no potency is given here. Inconclusive results (about 26%) are left out. The sample holds actives, similar compounds and a random draw of the others, so the mix is not that of the screen. The call rests on the fitted dose curve; in most records, active means well fitted inhibition curve with a large enough effect; inconclusive means small, poorly fitted or top-dose-only effect; inactive means flat fitted curve, though single readings scatter.
Potency means the concentration at half of the fitted maximal effect.

The experiment in a line: qHTS for Inhibitors of human tyrosyl-DNA phosphodiesterase 1 (TDP1): qHTS in cells in presence of CPT. Further: nearly all actives have a fitted effect of over 55% in size. The conditions noted are these: chicken DT40 Tdp1-/-;hTDP1 cells + 20 nM CPT, ATP luminescence, 48 h; series mostly up to 46.2 µM. The method in brief: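 Chicken DT40 Tdp1-/- cells complemented with human TDP1, 400 cells/well, exposed to compounds plus 20 nM camptothecin for at least 48 h at 37 C; viability read as ATP content by CellTiter-Glo luminescence.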
As for `COc1ccccc1C1CN(CCNC(=O)C2=CCCC2)Cc2ccccc2O1` (centres undefined), the activity change, negative = growth inhibition was -9.51% [at 9.04 µM] (inactive).

As to `CCc1ccc(NC(=O)c2cc(S(=O)(=O)N3CCCC(C)C3)cn2C)cc1` (centres undefined), the Potency entry was “inactive”.

With `COc1ccc2c(c1)CCc1c(C(=O)Nc3c(C)n(C)n(-c4ccccc4)c3=O)noc1-2`, the Potency result was “inactive”.

Regarding `O=S(=O)(c1ccccc1)c1nc(-c2ccccc2F)oc1NCc1cccnc1`, the Potency entry was “inactive”.

For `CC1CCCN(C(=O)CN2C(=O)c3ccccc3S2(=O)=O)C1` (centres undefined), the Potency result was “inactive”.

Consider `COc1cc(NC(=O)c2cccs2)ccc1NC(=O)c1ccccc1Cl`, for which the Potency result was “inactive”.

On to `Cc1c(NC(=O)CSCc2ccccc2)cccc1C(=O)O`, for which the Potency entry is “inactive”.

Turning to `CCOc1cccc2cc(-c3cn4c(n3)sc3cc(C)ccc34)c(=O)oc12`, the Potency result was “inactive”.

On to `CCCCOP(=O)(c1ccc(N(C)C)cc1)C(O)c1cc(OC)ccc1OC` (centres undefined), for which the Potency entry is “inactive”.

Consider `CCOC(=O)C1(CCOC)CCN(Cc2cc3ccccc3s2)CC1`, for which the Potency is 18.4 µM (active).

For `CCn1cc(C(=O)OCC(=O)Nc2cc(C)cc(C)c2)c(=O)c2ccc(C)nc21`, the Potency entry was “inactive”.

As for `CC(C)c1ccc(NC(=O)c2ccc3c(O)c(S(=O)(=O)c4ccccc4)c(=O)[nH]c3c2)cc1`, the Potency result is “inactive”.

On to `CC1CN(C(=O)c2cccc(NS(=O)(=O)c3ccc(Br)cc3)c2)CC(C)O1` (centres undefined), for which the Potency entry is “inactive”.

In the case of `CCOc1cccc(OCCCOc2cccc3cccnc23)c1`, the Potency result is “inactive”.

Consider `Cc1ccc(C(C[N+](=O)[O-])c2c(C)cc3ccccn23)cc1` (centres undefined), for which the Potency was 10.3 µM (active).

Turning to `Cn1c(=O)c2c(nc(NCc3ccccc3)n2CC(N)=O)n(C)c1=O`, the Potency result was “inactive”.

Turning to `Cc1c(CNC2CCCCC2)c(C(=O)O)c(C)n1Cc1cccc(Cl)c1`, the Potency entry is “inactive”.

Regarding `COc1cc(OC)cc(C(=O)NCC(=O)OCc2csc(-c3ccccc3)n2)c1`, the Potency was 16.4 µM (active).

With `CCOc1ccc(S(=O)(=O)Nc2nc3cc(OC)ccc3s2)cc1`, the Potency result is “inactive”.

With `S=C1SCN(CCN2CCOCC2)CN1Cc1ccccc1`, the Potency is 5.01 µM (active).

For the compound `CCOc1ccc(NC(=O)Cn2c(C)ccc(C#N)c2=O)cc1`, the Potency result was “inactive”.

Consider `COCCNC(=O)c1cc2c(Br)ccc(Br)c2nc1N`, for which the Potency result is “inactive”.

For `CC1(C)NC(=O)N(CC(=O)N2CCN(S(=O)(=O)c3ccccc3F)CC2)C1=O`, the Potency entry is “inactive”.

In the case of `COC(=O)C1=C(c2ccccc2)c2ccccc2S(=O)(=O)N1CC(=O)Nc1ccccc1C(F)(F)F`, the Potency result was “inactive”.

As for `CCOC(=O)c1nnn(-c2nonc2-n2cccc2)c1CN1CCOCC1`, the Potency result is “inactive”.

Consider `CCCC1NC(=O)NC(C)=C1C(=O)OCC` (centres undefined), for which the Potency entry was “inactive”.

Take `CCOc1ccc(C2c3[nH]c4ccccc4c3CCN2Cc2cn(CC)nc2C)cc1` (centres undefined): the Potency entry was “inactive”.

As to `Cn1c(=O)c2c(n3c4ccccc4nc13)NC(=O)CC2c1cccc(Cl)c1` (centres undefined), the Potency result was “inactive”.

As to `COC(C[C@@H](O)C[C@@H](O)[C@H](C)OCc1ccccc1)OC`, the Potency entry is “inactive”.

Turning to `CCOC(=O)c1c(C)oc2cc(Br)c(OCC(N)=O)cc12`, the Potency entry is “inactive”.

Regarding `O=C(COc1cccc(Cl)c1)NCc1ccccc1`, the Potency entry is “inactive”.

Consider `CCCc1nnc(SCC(=O)N2C(C)CCCC2C)n1CC` (centres undefined), for which the Potency result is “inactive”.

Turning to `Cc1ccc(-c2cc(-c3coc4ccccc4c3=O)c3c(n2)-c2cc(Cl)ccc2OC3)cc1`, the Potency entry is “inactive”.

Turning to `Cc1nc(NC(=O)c2ccc3c(c2)OCCO3)ccc1Br`, the Potency entry is “inactive”.

Turning to `CCc1cccc(C)c1NC(=O)COC(=O)CNC(=O)c1cccs1`, the Potency result is “inactive”.

As for `CC(C)NC(=O)N1CCN(c2ccncc2S(=O)(=O)N2CCCCC2)CC1`, the Potency result was “inactive”.

As to `Cc1nn(-c2ccccc2)c2c1C(c1cccc([N+](=O)[O-])c1)N(c1ccccc1)C(=O)N2` (centres undefined), the Potency result is “inactive”.

Regarding `Cc1nn(C)cc1S(=O)(=O)N1CCN(c2ccc(F)cc2)CC1`, the Potency result was “inactive”.

With `Cc1ccc(OCC(=O)Nc2ccc(N3CCN(C(=O)c4ccco4)CC3)cc2)c(C)c1`, the Potency is 16.4 µM (active).

With `Cc1cccc2cc3c(N)c(C(=O)N4CCCc5ccccc54)sc3nc12`, the Potency is 4.11 µM (active).

For `CCOC(=O)c1c(NC(=O)C2(C)Cc3ccccc3C(=O)O2)sc2c1CCCC2` (centres undefined), the Potency was 18.4 µM (active).

Consider `Cc1nc2c(c(C)nn2-c2ccccc2)c(C)c1CCC(=O)NCCc1ccc(Cl)cc1`, for which the Potency entry is “inactive”.

Turning to `CCc1cccc(C)c1Nc1c(-c2ccc(N(C)C)cc2)nc2ncccn12`, the Potency was 10.3 µM (active).

Turning to `COc1ccc(Nc2ccc([N+](=O)[O-])cn2)cn1`, the Potency result was “inactive”.

As to `O=C(Cn1cnc2c(cnn2-c2ccc(F)cc2)c1=O)NCCc1ccccc1`, the Potency result is “inactive”.

As to `COCCNc1ncnc2c1nc1n2CCCC1`, the Potency entry is “inactive”.

With `CC(C)Cn1c(=O)c2ccccc2n2c(CCC(=O)NCc3ccccn3)nnc12`, the Potency entry was “inactive”.

For `Cc1cc(C)c(C(=O)CSc2nc(C)cc(=O)[nH]2)c(C)c1`, the Potency result is “inactive”.

With `Cc1ccc(C(=O)Oc2ccc(C(=S)N3CCOCC3)cc2)cc1`, the Potency result was “inactive”.

`COc1cccc(N2C(=O)CC(N3CCc4ccccc4C3)C2=O)c1` (centres undefined): the Potency result is “inactive”.

Turning to `CCC(O)CNc1nc(-n2nc(C)cc2C)nc2sc3c(c12)CC(C)(C)OC3` (centres undefined), the Potency is 11.6 µM (active).

Consider `Clc1ccc2nc(CSc3ccccc3)cn2c1`, for which the Potency result is “inactive”.

On to `C=CCNC(=O)c1cc(-c2ccccc2O)on1`, for which the Potency result is “inactive”.

Regarding `COC(=O)c1ccccc1NC(=O)C1CC(=O)N(c2ccc(OC)cc2)C1` (centres undefined), the Potency entry was “inactive”.

On to `CCOC(=O)CSc1nnc(NC(=O)c2cccc(S(=O)(=O)N3CCCCC3)c2)s1`, for which the Potency entry is “inactive”.

In the case of `CN(C)CCN1CCN(c2cc(-c3cccc(Cl)c3)nc3ccnn23)CC1`, the Potency entry is “inactive”.

As for `Cc1cc2oc(=O)cc(CN3CCN(S(=O)(=O)c4cccs4)CC3)c2cc1C(C)C`, the Potency is 23.1 µM (active).

Turning to `Cc1ccc(-c2ccc(CN3C(C(C)C)C(=O)N(Cc4cn(CCC5OCCO5)nn4)CCS3(=O)=O)cc2)cc1` (centres undefined), the Potency was 16.4 µM (active).

Turning to `c1ccc(-c2ccc3c(c2)NC(C2Nc4cc(-c5ccccc5)ccc4O2)O3)cc1` (centres undefined), the Potency result was “inactive”.

Regarding `CCCN1C2CCCC1CC(NC(=O)NC13CC4CC(CC(C4)C1)C3)C2` (centres undefined), the Potency was 16.4 µM (active).

In the case of `CCOC(=O)c1cnn2c(SC)ncnc12`, the Potency entry is “inactive”.

Take `COC(=O)Cc1ccc(NC(=S)NCc2ccccc2)cc1`: the Potency result was “inactive”.

As for `Brc1cc(Br)c(Oc2cc(Br)c(Br)cc2Br)cc1Br`, the Potency result is “inactive”.

Turning to `COC(=O)c1ccccc1NC(=O)CSc1nc2c(c(=O)[nH]1)CCC2`, the Potency entry was “inactive”.

In the case of `COc1cccc(CNC(=O)CCC2CCCN(C(=O)c3cc(C)[nH]n3)C2)c1` (centres undefined), the Potency entry is “inactive”.

`CS(=O)(=O)Nc1ccc(C(=O)N2CCCC2)cc1`: the Potency result is “inactive”.

Regarding `CCN(CC)Cc1nc2sc(C)c(C)c2c(=O)[nH]1`, the Potency result is “inactive”.

As to `Cc1ccc(C2(C)NC(=O)N(CC(=O)N3CC(=O)Nc4ccccc43)C2=O)cc1` (centres undefined), the Potency entry was “inactive”.

For the compound `O=C(NCCc1cccc(F)c1)C1CC(O)CN1C(=O)Nc1ccccc1` (centres undefined), the Potency entry is “inactive”.

For `COCCCn1c(=O)/c(=C/c2ccccc2OC(C)C)s/c1=C(\C#N)C(=O)Nc1ccc(C(=O)O)cc1`, the Potency was 20.6 µM (active).

`O=S(=O)(NC1CC1)c1ccc(F)c(F)c1`: the Potency entry is “inactive”.

Turning to `CCOc1ccc(CCNC(=O)c2c(C)oc3ncn(C)c(=O)c23)cc1`, the Potency result is “inactive”.

In the case of `Cc1cc(C)n(CCC(=O)N2CCN(S(=O)(=O)c3ccc(C)c(C)c3)CC2)n1`, the Potency entry is “inactive”.

As for `O=C(Nc1nc(-c2ccncc2)cs1)C1COc2ccccc2O1` (centres undefined), the Potency is 20.6 µM (active).

Consider `Cn1c(SCC(=O)N2CCCC2)nnc1-c1ccc2c(c1)OCO2`, for which the Potency result is “inactive”.

For the compound `CC(=O)Nc1ccc(N2C(=O)CC(Sc3nccc(C)n3)C2=O)cc1` (centres undefined), the Potency entry is “inactive”.

`Cc1ccc(S(=O)(=O)NCCC(=O)Nc2cccc(S(N)(=O)=O)c2)cc1C`: the Potency result is “inactive”.

As to `COC(C)C(C(=O)OCC1=CCN2CC[C@H](O)[C@@H]12)C(C)C` (some centres undefined), the activity change, negative = growth inhibition is -27.6% [at 9.04 µM] (inactive).

For the compound `O=C(O)c1cc(S(=O)(=O)NC2CCCc3ccccc32)ccc1O` (centres undefined), the Potency entry is “inactive”.

Regarding `CCn1c(O)c2ccc(C(=O)N=NC(=O)c3cccnc3)cc2c1O`, the Potency result is “inactive”.

`CC1=CC2=NC(=O)/C(=C/c3coc4ccccc4c3=O)C(=N)N2O1`: the Potency entry was “inactive”.

For `CCCC(=O)Nc1nc2ccc(NC(=O)c3c(F)c(F)c(OC)c(F)c3F)cc2s1`, the Potency is 0.92 µM (active).

For the compound `CCCc1cc(=O)[nH]c2nnc(SCC(=O)Nc3nnc(SCC)s3)n12`, the Potency entry was “inactive”.

`COC(=O)CCNc1ccc2c(c1)OCCO2`: the Potency result was “inactive”.

Turning to `O=C(Nc1ccc(C(=O)O)cc1)/C(=C\c1ccccc1)NC(=O)c1ccc(Br)cc1`, the Potency result was “inactive”.

`COCOCCn1cc(CN2CCS(=O)(=O)N(Cc3ccc(-c4ccc(OC)cc4)cc3)C(CC(C)C)C2=O)nn1` (centres undefined): the Potency is 16.4 µM (active).

As to `O=C(NC1CCCCC1)c1cc([N+](=O)[O-])ccc1N1CCOCC1`, the Potency entry is “inactive”.

`O=C(CSC1CC(=O)N(CCc2ccccc2)C1=O)Nc1ccc(Cl)cc1` (centres undefined): the Potency result was “inactive”.

In the case of `S=C(NCc1ccco1)NCc1ccccc1Cl`, the Potency entry is “inactive”.

As to `Cn1c(N)c(C(=O)COC(=O)/C=C/c2cccc(C(F)(F)F)c2)c(=O)n(C)c1=O`, the Potency entry was “inactive”.

For the compound `Cc1c(Cl)cccc1NC(=O)C1CCCN(c2ncnc3onc(C)c23)C1` (centres undefined), the Potency was 8.2 µM (active).

Consider `COc1cccc(N2CC(C(=O)Nc3c(C)cccc3C)CC2=O)c1` (centres undefined), for which the Potency entry is “inactive”.

For `O=C(O)c1ccc(/C=N/NC(=O)c2ccc(Br)cc2)cc1`, the Potency entry was “inactive”.

For the compound `CC(C)(C)Nc1c(-c2cccs2)nc2ccccn12`, the Potency result was “inactive”.

As for `CCCCN(CC)CCCNC(=O)CS(=O)(=O)Cc1nc(-c2cccc(OC)c2)oc1C`, the Potency result was “inactive”.

Consider `COc1ccc(Cl)cc1NC(=O)c1sc2nc3c(cc2c1N)CN(C)CC3`, for which the Potency was 23.1 µM (active).

On to `Cc1cc(C)nc(SCc2cn3c(C)cc(C)nc3n2)n1`, for which the Potency entry was “inactive”.

`COc1ccc(Cn2c(-c3ccc(Cl)cc3)c[n+]3ccccc23)cc1`: the Potency was 1.84 µM (active).

On to `Cc1nnc(SCc2nc3ccccc3nc2C)s1`, for which the Potency result was “inactive”.

The record behind these values is PubChem BioAssay AID686979 (National Center for Advancing Translational Sciences (NCATS), 2013).
